Source: PubChem BioAssay AID1159580 (chemical genetic matrix, 2015)
Several values for one entry are separate records, joined by “and”; a condition that tells them apart may be missing. Equal values may be shown once. Screen size: about 5,500 compounds; about 2,000 (36%) were called active. Inconclusive results (about 18%) are left out. No stated cut-off is given here; in the data, active means normalized growth mostly below about 0.91 (no sharp cut-off); inconclusive means no clear call, values can overlap the other calls; inactive means mostly above about 0.92. This is one part of the list.

Test: chemical genetic growth profiling, strain panel (AID 1159580);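 further: tested at 20 µM; growth read once vehicle control cultures reached saturation at 30 °C; 1 = growth at the plate median or of vehicle wells; lower values mean less growth of the strain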
Details: S. cerevisiae deletion strains, growth OD

Measured: normalized growth

C[C@]12CCC3c4ccc(O)cc4CCC3C1CC[C@@H]2OC(=O)CCC1CCCC1 (some centres undefined)
inactive: locus YAL021C, strain ccr4, active compounds read low 1.03 | locus YAL026C, strain drs2, active compounds read low 0.997 | locus YAL030W, strain snc1, active compounds read low 1.01 | locus YBL061C, strain skt5, active compounds read low 1 | locus YBR009C, strain hhf1, active compounds read low 1 | locus YBR021W, strain FUR4, active compounds read low 1.02 | locus YBR023C, strain chs3, active compounds read low 1.03 | locus YBR171W, strain sec66, active compounds read low 1.02 | locus YBR229C, strain ROT2, active compounds read low 0.961 | locus YBR231C, strain swc5, active compounds read low 0.98 | locus YBR279W, strain paf1, active compounds read low 1 | locus YCL011C, strain gbp2, active compounds read low 1.02 | locus YCL016C, strain dcc1, active compounds read low 1.03 | locus YCL029C, strain bik1, active compounds read low 1 | locus YCL061C, strain MRC1, active compounds read low 1.01 | locus YCL069W, strain vba3, active compounds read low 1.01 | locus YCR088W, strain abp1, active compounds read low 1.01 | locus YDL005C, strain med2, active compounds read low 1.01 | locus YDL035C, strain GPR1, active compounds read low 0.959 | locus YDL040C, strain nat1, active compounds read low 0.997 | locus YDL074C, strain BRE1, active compounds read low 0.97 | locus YDL101C, strain DUN1, active compounds read low 0.985 | locus YDL185W, strain tfp1, active compounds read low 0.975 | locus YDL192W, strain arf1, active compounds read low 1 | locus YDR001C, strain nth1, active compounds read low 1 | locus YDR069C, strain doa4, active compounds read low 0.989 | locus YDR101C, strain arx1, active compounds read low 0.959 | locus YDR137W, strain rgp1, active compounds read low 1.03 | locus YDR150W, strain NUM1, active compounds read low 0.985 | locus YDR159W, strain sac3, active compounds read low 0.982 | locus YDR162C, strain NBP2, active compounds read low 0.944 | locus YDR195W, strain ref2 1 | locus YDR297W, strain sur2, active compounds read low 1.01 | locus YDR318W, strain mcm21, active compounds read low 1 | locus YDR334W, strain swr1, active compounds read low 1.01 | locus YDR335W, strain msn5, active compounds read low 1.02 | locus YDR388W, active compounds read low 0.991 | locus YDR392W, strain spt3, active compounds read low 0.944 | locus YDR502C, strain sam2, active compounds read low 0.994 | locus YEL003W, strain gim4, active compounds read low 0.988 | locus YEL037C, strain rad23, active compounds read low 0.992 | locus YEL061C, strain CIN8 (second series), active compounds read low 1.01 | locus YEL061C, strain CIN8, active compounds read low 0.989 | locus YER015W, strain faa2, active compounds read low 1 | locus YER016W, strain bim1, active compounds read low 1.01 | locus YER110C, active compounds read low 1.01 | locus YER111C, strain swi4, active compounds read low 1.01 | locus YER155C, strain BEM2 (second series), active compounds read low 1.01 | locus YER155C, strain BEM2, active compounds read low 1 | locus YER167W, strain BCK2, active compounds read low 1.01 | locus YFR010W, strain ubp6, active compounds read low 1.01 | locus YGL078C, strain dbp3, active compounds read low 0.998 | locus YGL086W, strain mad1, active compounds read low 0.994 | locus YGL167C, strain pmr1, active compounds read low 1.01 | locus YGL173C, strain kem1, active compounds read low 1.02 | locus YGL227W, strain vid30, active compounds read low 1.03 | locus YGL240W, strain doc1, active compounds read low 1.05 | locus YGL248W, strain PDE1, active compounds read low 0.99 | locus YGL253W, strain hxk2, active compounds read low 1.01 | locus YGR135W, strain pre9, active compounds read low 1.07 | locus YGR229C, strain SMI1, active compounds read low 0.982 | locus YGR252W, strain gcn5, active compounds read low 1.16 | locus YHR013C, strain ard1, active compounds read low 1.03 | locus YHR027C, strain rpn1, active compounds read low 0.995 | locus YHR030C, strain SLT2, active compounds read low 0.99 and 1.03 | locus YHR079C, strain IRE1 (second series), active compounds read low 0.996 | locus YHR079C, strain IRE1, active compounds read low 1.04 | locus YHR094C, strain hxt1, active compounds read low 0.997 | locus YHR129C, strain ARP1, active compounds read low 0.992 | locus YHR142W, strain chs7, active compounds read low 1.05 | locus YHR200W, strain rpn10, active compounds read low 0.998 | locus YIL066C, strain RNR3, active compounds read low 0.977 | locus YIL073C, strain SPO22, active compounds read low 0.989 | locus YIL125W, strain kgd1, active compounds read low 0.989 | locus YIR030C, strain dcg1, active compounds read low 1.01 | locus YJL092W, strain hpr5, active compounds read low 1.01 | locus YJL095W, strain BCK1 (second series), active compounds read low 1.01 | locus YJL095W, strain BCK1, active compounds read low 1.01 | locus YJL115W, strain asf1, active compounds read low 1.01 | locus YJL129C, strain trk1, active compounds read low 1.03 | locus YJL134W, strain LCB3, active compounds read low 0.979 | locus YJL154C, strain vps35, active compounds read low 1.01 | locus YJL164C, strain tpk1, active compounds read low 0.996 | locus YJL166W, strain qcr8, active compounds read low 1.02 | locus YJL168C, strain set2, active compounds read low 0.995 | locus YJL187C, strain SWE1 (second series), active compounds read low 0.976 | locus YJL187C, strain SWE1, active compounds read low 1.01 | locus YJR043C, strain POL32, active compounds read low 0.967 | locus YJR066W, strain TOR1, active compounds read low 0.929
